High-throughput results deposited in PubChem BioAssay by National Center for Advancing Translational Sciences (NCATS).
HT1080 IDH1KD tx = HT-1080 IDH1 knockdown cell toxicity (counter line); Potency, µM (series often up to 46.1 µM), most hits filed as cytotoxic; HT-1080 IDH1 knockdown viability, ATP luminescence, 48 h; 360,000 compounds, 2% hits; AID 686971
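Assay cells: HT-1080 with IDH1 knockdown, 750 per well, RPMI/5% FBS. Exposure: 48 h at 37 °C following 2 h pre-incubation. Read: CellTiter-Glo luminescence; fitted concentration-response, curve class assigned.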
HT1080NT lethal = kills 2HG-producing HT-1080-NT fibrosarcoma cells. HT-1080-NT fibrosarcoma viability, CellTiter-Glo ATP luminescence, 48 h. Potency, µM (titrated, usually from 46.1 µM), actives largely listed as cytotoxic. 360,000 compounds, 1.6% hits;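 also: NT is the 2HG producing partner of a matched IDH1 knockdown line; nearly all actives have a fitted effect of over 55% in size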
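750 cells/well, RPMI + 5% FBS; 2 h settle, compound pin-transfer, 48 h at 37 degrees C. CellTiter-Glo 10 min RT, luminescence. Normalized to DMSO and media-only wells.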
12-LOX inh = ALOX12 (human) lipoxygenase inhibition; Potency, µM (highest dose often 108 µM), usual class: inhibitors; 580,000 compounds, 1.1% hits; purified 12hLO, xylenol orange hydroperoxide absorbance; AID 1671190
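Purified human 12hLO at 150 nM in 25 mM Hepes, 0.01% Triton X-100, pH 7.0, preincubated 15 min at room temperature with compound. Reaction started with 40 uM arachidonic acid, 30 min at room temperature. Hydroperoxide measured by Fe-xylenol orange, 573/405 nm absorbance ratio.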
IL1B secr inh = inhibitors of inflammasome signaling (IL-1 beta secretion); 360,000 compounds, 4.7% hits; THP-1 LPS/ATP IL-1B secretion, AlphaLISA, 16 h; stronger effect = lower value; activity change, % at 57.5 µM; AID 743279; in the data active = activity change below about -50%; inconclusive = mostly about -30% to -49%
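THP-1 cells pretreated 1 hr with compounds (up to 57.5 uM final), then stimulated with LPS (250 ng/mL final) plus ATP (1.25 mM final); secreted IL-1B measured by AlphaLISA after 16 hr, decreased signal indicating inhibition.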
DT40 TDP1 CPT = DT40-hTDP1 cell growth loss with CPT | Potency, µM (top dose mostly 46.2 µM), most hits filed as inhibitors | 420,000 compounds, 12% hits | chicken DT40 Tdp1-/-;hTDP1 cells + 20 nM CPT, ATP luminescence, 48 h | AID 686979; also: nearly all actives have a fitted effect of over 55% in size
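Chicken DT40 Tdp1-/- cells stably complemented with human TDP1 were seeded at 400 cells/well in medium containing 20 nM camptothecin, exposed to pin-transferred compounds, and grown at 37 °C for at least 48 hr. Viability was read as ATP luminescence.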
DT40 TDP1 no CPT = qHTS for Inhibitors of human tyrosyl-DNA phosphodiesterase 1 (TDP1): qHTS in cells in absence of CPT. Potency, µM (series often up to 46.2 µM), most hits filed as inhibitors. 420,000 compounds, 15% hits. AID 686978, 2013. DT40 Tdp1-/- hTDP1 cells, no CPT, ATP luminescence, 48 h; also: nearly all actives have a fitted effect of over 55% in size
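Compound effects on proliferation are scored in DT40 Tdp1-/-;hTDP1 cells in the absence of CPT. ATP levels (CellTiter-Glo luminescence) are recorded after a ≥48 hr, 37 °C incubation.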
Hits are given with their value; i = inactive; ? = inconclusive; nt = not tested or not shown; [ ] = remark or other dose. Only a selection was taken, and hits are over-represented in it overall. Unless noted, calls follow the shape of the dose curve; as a rule, active = well fitted curve in the direction sought with a large enough effect; inconclusive = small, poorly fitted or top-dose-only effect, or another doubt; inactive = no such curve, though single readings can be large; an effect the other way counts as inactive or inconclusive.

SMILES	HT1080 IDH1KD tx	HT1080NT lethal	12-LOX inh	IL1B secr inh	DT40 TDP1 CPT	DT40 TDP1 no CPT
CCN(C[C@H]1N[C@@](C)(C(=O)OC)[C@H]2C(=O)N(C)C(=O)[C@@H]12)C(=O)Nc1ccc(C(F)(F)F)cc1	i	i	i	i	i	i
COc1ccc2c(ccc[n+]2[O-])c1	i	i	i	i	i	i
CCOC(=O)c1sc(NC(=O)c2cccc(S(=O)(=O)N3CCCCC3C)c2)cc1C (stereo unspecified)	nt	nt	i	nt	nt	nt
OC1CC(c2cc(NCCSC3CCCCC3)ncn2)C1 (stereo unspecified)	nt	nt	i	nt	nt	nt
CCCn1c(-n2nc(C)cc2C)nc2c1c(=O)n(CC(=O)OC)c(=O)n2C	nt	nt	i	nt	nt	nt
CNc1snc(C)c1C(=O)OCC(=O)N(C)Cc1ccccc1	i	i	i	i	15µM	18µM
C(=Nc1cccnc1)c1ccnc2ccccc12	nt	nt	nt	nt	2µM	1.78µM
COc1ccccc1CNC(=O)CCC1N=C2c3ccccc3N=C(SCc3ccc(C)cc3)N2C1=O (stereo unspecified)	nt	nt	i	nt	?	?
CCOC(=O)CN(C(=O)CSc1nnc2c(n1)[nH]c1ccc(F)cc12)c1ccccc1	i	i	i	?	21µM	?
CCNC(=O)N(C1CC1)C1CCOC2(CCN(C(=O)NCc3ccc(OC)cc3)CC2)C1 (stereo unspecified)	nt	nt	i	nt	nt	nt
Cc1c(C2(O)CCCCC2)[nH]c2cc(C(F)(F)F)ccc12	?	?	?	-64.7	20.6µM	16.4µM
NC(=O)c1ccc(NC(=O)COC(=O)CCC2CCCC2)cc1	i	i	i	i	i	i
Cc1ccc(CNC(=O)c2ccc(S(=O)(=O)N3CCCCCC3)cc2)cc1	?	i	i	i	20.6µM	4.11µM
C/C(=N\NC(=O)c1ccc(C(C)(C)C)cc1)c1ccc(C)c(C)c1	nt	nt	i	nt	nt	nt
COC(=O)c1ccc(CSc2nc3c([nH]c4ccccc43)c(=O)n2-c2ccc(OC)cc2)o1	nt	nt	i	nt	18.4µM	18.4µM
CC1=NN(c2ccccc2)C(=O)/C1=C/C=C/c1ccc(N(C)C)cc1	i	i	i	i	23µM	23µM
Cc1ccc(S(=O)(=O)N(C)C)cc1NC(=O)C(C)OC(=O)C1CCCCC1 (stereo unspecified)	i	i	i	i	i	i
CC(C)Nc1nc(Nc2ccc(F)cc2)c2sccc2n1	i	i	?	i	26µM	?
COC(=O)[C@]1(C)N[C@H](c2ccc(-c3ccccc3)cc2)[C@@H]2C(=O)N(C)C(=O)[C@@H]21	i	i	i	i	?	?
Cc1nn(C)c2nc(NCCCOC3CCCC3)sc12	nt	nt	i	nt	nt	nt
C=CCn1c(SCC(=O)N2CCN(C(=O)OCC)CC2)nc2c([nH]c3ccccc32)c1=O	i	i	i	i	?	16µM
CCO[C@@H]1OC(C(=O)NCc2nc3ccccc3[nH]2)=C[C@H](c2ccc(C(F)(F)F)cc2)[C@H]1CCCO	i	i	i	-64.1	?	?
Cc1cc(NC(=O)CSc2nnc3c4c(C)c(C)sc4ncn23)no1	i	i	i	i	?	17.8µM
COc1ccc2c(C)cc(N3CCCCCC3)nc2c1	i	i	?	-67.2	?	?
COC(=O)[C@@]12C[C@@H](CC(=O)NCc3cccc4ccccc34)C(=O)N(Cc3ccc4c(c3)OCO4)C1=CCC(C)(C)C2	?	?	i	-86.7	?	13µM
SMILES	HT1080 IDH1KD tx	HT1080NT lethal	12-LOX inh	IL1B secr inh	DT40 TDP1 CPT	DT40 TDP1 no CPT
CC(C)CN(CC(C)C)C(=O)Cn1nc(C(=O)O)c2ccccc2c1=O	nt	nt	i	nt	nt	nt
COC(=O)c1sccc1S(=O)(=O)N(CC(=O)Nc1cccc(OC)c1)c1ccc(Cl)cc1	nt	nt	i	nt	nt	nt
NNC(=O)c1sc2cc(C(F)(F)F)cnc2c1-c1cccs1	i	i	i	i	i	i
O=C(NCc1ccncc1)C1CN(S(=O)(=O)c2cccs2)CC12CCCCC2 (stereo unspecified)	nt	nt	i	nt	nt	nt
O=C(COC(=O)Cc1ccc(Cl)cc1)NC1CCCC1	i	i	i	i	i	i
CO/N=C(\C(=O)N[C@@H]1C(=O)N2C(C(=O)O)=C(CSc3nc(C)c(CC(=O)O)s3)CS[C@H]12)c1csc(N)n1	nt	nt	nt	nt	i	i
COCCc1nncn1C1CCN(C(=O)c2cc(F)cc(F)c2)CC1	nt	nt	i	nt	nt	nt
